Calls of active or inactive are those of the source.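 Rule for the calls: active = blocks over 70% of labeled estradiol binding at 10 µM, or over a set limit at 100 nM; inactive = the rest.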
Molecular target: Estrogen receptor beta (Homo sapiens) (UniProt Q92731)
Assay: ERbeta ligand binders by competition, primary screen, cell-based, Cos7 ERbeta-GFP, flow cytometry (AID 1210);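 note: 0% = DMSO vehicle wells and 100% = complete loss of labeled estradiol signal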
Details: fluorescent estrogen binding, stronger effect = higher value
[1] = ligand binding inhibition, at 0.1 µM

Chain of Estrogen receptor beta (Homo sapiens) (Q92731 whole entry, looked up): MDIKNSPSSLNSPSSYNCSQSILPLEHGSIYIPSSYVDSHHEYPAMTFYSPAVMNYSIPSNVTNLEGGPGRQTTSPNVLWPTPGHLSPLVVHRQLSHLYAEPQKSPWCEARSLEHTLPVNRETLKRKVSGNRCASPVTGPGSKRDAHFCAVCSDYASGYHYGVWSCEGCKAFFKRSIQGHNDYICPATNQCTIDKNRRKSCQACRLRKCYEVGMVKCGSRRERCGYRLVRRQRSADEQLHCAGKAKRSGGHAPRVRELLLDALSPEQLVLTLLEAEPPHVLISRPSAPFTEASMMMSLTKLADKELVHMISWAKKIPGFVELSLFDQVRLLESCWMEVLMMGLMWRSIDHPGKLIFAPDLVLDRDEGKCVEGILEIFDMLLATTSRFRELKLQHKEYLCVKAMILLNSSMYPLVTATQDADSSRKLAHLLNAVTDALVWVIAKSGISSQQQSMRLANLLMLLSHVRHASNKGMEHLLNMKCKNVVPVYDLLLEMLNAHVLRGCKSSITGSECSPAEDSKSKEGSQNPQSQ

SMILES	inhibition (at 10 µM)	inhibition [1] [%]
CCOC(=O)CSc1nn(C)c(=S)s1	47% (active)	72
Cc1ccc2nc(/C(C#N)=C\c3ccc(N4CCCCC4)c([N+](=O)[O-])c3)[nH]c2c1	15% (inactive)	6
Cc1occc1C(=O)NCc1cccc(CNC(=O)c2ccoc2C)c1	2% (inactive)	10
O=C(COC(=O)CCOc1ccccc1)NCc1ccco1	54% (inactive)	37
Cc1ccc(S(=O)(=O)N2CCCCC2)cc1C(=O)Nc1ncn[nH]1	13% (inactive)	23
NC(=S)n1[nH]c(-c2ccc([N+](=O)[O-])cc2)c(N=Nc2ccc(O)cc2)c1=O	35% (inactive)	15
Cc1ccc(-c2nn(-c3ccccc3)cc2/C=N/NC(=O)c2ccc(Br)o2)cc1	38% (inactive)	58
Cc1nc2ccccc2c(=O)n1/N=C/c1c(O)ccc2oc3c(c12)CCCC3	47% (inactive)	34
COc1ccc(-c2nnc(SCC(=O)c3cc(C)n(Cc4cccs4)c3C)o2)cc1	27% (inactive)	1
Cc1cc(C(=O)CSc2nnc(-c3ccccc3F)o2)c(C)n1Cc1cccs1	51% (inactive)	30
O=[N+]([O-])c1ccc(Cl)c2c1C1C=CCC1C(c1ccccn1)N2 (configuration not stated)	0% (inactive)	19
Cc1noc(C)c1COC(=O)c1cc2c3ccccc3n(C)c2s1	59% (inactive)	4
COc1cc(C2C(C#N)=C(N)Oc3cc(C)oc(=O)c32)cc2c1OCO2 (configuration not stated)	32% (inactive)	46
Cn1ccnc1SCC(=O)Nc1ccc2nc(SCC(=O)NC3CC3)sc2c1	46% (inactive)	38
COc1cc(-c2nc3ccccn3c2/N=C/c2ccccc2)ccc1O	54% (inactive)	9
CCc1ccc2nc(NC(=O)c3ccc4c(=O)[nH]c(CN5CCOCC5)nc4c3)sc2c1	29% (inactive)	10
COc1ccc(/C=N/NC(=O)c2nc(-c3ccccc3)cc(-c3ccccc3)n2)cc1O	71% (active)	81
Cc1ccc(Cn2c(NC(=O)c3ccco3)nc3ccccc32)cc1	10% (inactive)	19

SMILES	inhibition (at 10 µM)	inhibition [1] [%]
O=c1cc(CSc2nnc(-c3cccs3)n2Cc2ccccc2)nc2sc3ccccc3n12	54% (inactive)	26
Cc1ccc(Oc2cc(N3CCOCC3)nc(-c3ccccc3)n2)cc1	35% (inactive)	15
Cc1oc(-c2ccc(Cl)cc2)cc1-c1nn2c(-c3ccoc3C)nnc2s1	57% (inactive)	29
O=c1cc(O)c2sc(Nc3ccc(F)cc3)nc2[nH]1	8% (inactive)	9
C[C@]12CC[C@@H]3c4ccc(O)cc4C(=O)C[C@H]3[C@@H]1CC[C@@H]2O	45% (active)	89
Cc1cc(C)c2c(c1)[C@@H]1C=CC[C@@H]1[C@H](c1ccc(S(=O)(=O)N3CCOCC3)cc1)N2	35% (inactive)	48
CC(C)C1Nc2ccc(S(N)(=O)=O)cc2C2C=CCC21 (configuration not stated)	57% (inactive)	20
COc1ccc(NC(=O)CN(c2ccccc2)S(=O)(=O)N(C)C)cc1OC	40% (inactive)	15
O=C(CSc1nc(C2CCCCC2)n(-c2ccccc2)n1)NCC(F)(F)F	0% (inactive)	21
Cc1cc(C)nc(NC(=O)CSc2nn(C)c(=S)s2)n1	6% (inactive)	20
CC(C)(C)c1nnc2sc(SC/C(O)=C(\C#N)c3nc4ccccc4[nH]3)nn2c1=O	31% (inactive)	15
CCn1c(SCC(=O)c2ccc(O)c(O)c2)nnc1-c1ccccc1OC	58% (inactive)	3
COC1=C/C(=C/c2c(N)n3cc(C)sc3nc2=O)C=CC1=O	62% (inactive)	7
CCN1CCN(Cc2c(O)c(Cl)cc3c(C)cc(=O)oc23)CC1	31% (inactive)	8
CC(C)CN(C(=O)COC(=O)c1cc2c(s1)CCC2)C1CCS(=O)(=O)C1 (configuration not stated)	25% (inactive)	28
CC1(C)OC(C)(C)/C(=C/Nc2ccc(O)cc2)C1=O	58% (inactive)	58
O=c1oc2ccccc2cc1-c1ccc(O)cc1O	42% (inactive)	21
Nc1ccc2nc(-c3cccs3)[nH]c2c1	50% (inactive)	34

Reference: PubChem BioAssay AID1210 (NMMLSC, 2008)
